Our source for the AC50 and outcome values is PubChem BioAssay (EPA / NIEHS).

Activity calls are given as the source filed them. The calls were made as follows: active = hit-call score of the fitted dose curve at least 0.9, where 1 is the maximum; inconclusive = response in the unintended direction; inactive = score below 0.9.

Sequence of rat CYP2C11, Cyp2c11 (gene 29277) (P08683 whole entry, looked up): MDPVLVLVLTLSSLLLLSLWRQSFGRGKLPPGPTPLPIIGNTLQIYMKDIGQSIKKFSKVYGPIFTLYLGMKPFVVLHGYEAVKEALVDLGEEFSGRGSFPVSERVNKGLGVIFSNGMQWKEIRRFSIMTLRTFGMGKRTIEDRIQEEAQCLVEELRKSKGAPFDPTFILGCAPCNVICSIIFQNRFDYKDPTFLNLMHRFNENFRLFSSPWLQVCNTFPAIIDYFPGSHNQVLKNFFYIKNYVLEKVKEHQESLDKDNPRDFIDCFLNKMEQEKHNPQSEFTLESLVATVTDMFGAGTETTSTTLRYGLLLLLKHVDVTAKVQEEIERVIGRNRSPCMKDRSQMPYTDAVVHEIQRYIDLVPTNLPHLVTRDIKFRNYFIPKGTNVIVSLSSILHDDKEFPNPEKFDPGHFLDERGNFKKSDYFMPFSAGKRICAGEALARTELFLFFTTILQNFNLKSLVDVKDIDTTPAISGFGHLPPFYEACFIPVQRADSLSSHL

The test system of the first experiment is rat CYP2B1, gene 24300. Nature of the experiment: NVS_ADME_rCYP2B1: NovaScreen (NVS) CYP450-related Enzyme Activity (ADME) Assay for rat CYP2B1 (AID 2283117). The method, then: (§1) NVS_ADME_rCYP2B1 is a biochemical, single-readout assay that uses extracted gene-proteins in a cell-free assay. Measurements were taken 0.75 hour after chemical dosing in a 96-well plate.NVS_ADME_rCYP2B1 is one of one assay component(s) measured or calculated from the NVS_ADME_rCYP2B1 assay. It is designed to make measurements of enzyme activity, a form of enzyme reporter, as detected with fluorescence intensity signals by Fluorescence technology.Data from the assay component NVS_ADME_rCYP2B1 was analyzed into 1 assay endpoint. This assay endpoint, NVS_ADME_rCYP2B1, was analyzed in the positive analysis fitting direction relative to Acetonitrile as the negative control and baseline of activity. Using a type of enzyme reporter, loss-of-signal activity can be used to understand changes in the enzymatic activity as they relate to the gene Cyp2b1. Furthermore, this assay endpoint can be referred to as a primary readout, because this assay has produced multiple assay endpoints where this one serves a enzymatic activity function. To generalize the intended target to other relatable targets, this assay endpoint is annotated to the cyp intended target family, where the subfamily is xenobiotic metabolism.
(§2) Binding assays used specific radioligands (tritiated, iodinated) with non-radioactive competitive displacement ligands in agonist or antagonist protocols (as indicated) and various reference compounds and inhibitors to titrate specific binding to receptors and transporters. Most enzyme assays (CYPs, kinases, phosphatases, proteases, HDACs) used recombinant protein and specific substrates (fluorescence mostly, some colorimetric and radioactive) and inhibitors, followed by a biochemical separation of substrate and product. All assays for the biochemical HTS were initially run in duplicate at a single concentration (10 uM for CYP450 assays and 25 uM for all others). Assay-chemical combinations meeting a pre-defined threshold (e.g., 30% inhibition and other criteria defined below) were then run in singleton concentration-response format with maximum concentration of 20 uM for CYPs and 50 uM for all others. Each assay was run with positive and negative controls, and concurrent controls on every plate. The follow-up (secondary) screen tested active chemical-pairs in concentration series, as well as a few additional assays not tested in the primary screen, some selected negative inactives, and several cases re-run in the concentration series for confirmatory purposes.
As for `COc1nn(CSP(=S)(OC)OC)c(=O)s1`, the AC50 is 2.65 µM (active).

Turning to `CC[C@H](C)[C@H]1O[C@]2(C=C[C@@H]1C)C[C@@H]1C[C@@H](C/C=C(\C)[C@@H](O[C@H]3C[C@H](OC)[C@@H](O[C@H]4C[C@H](OC)[C@@H](O)[C@H](C)O4)[C@H](C)O3)[C@@H](C)/C=C/C=C3\CO[C@@H]4[C@H](O)C(C)=C[C@@H](C(=O)O1)[C@]34O)O2` (tested in a mixture with another compound), the call was inactive.

`Oc1ccc(Cl)cc1Cc1ccccc1`: the AC50 was 6.42 µM (active).

`CC(C)(C)C(O)/C(=C\c1ccc(Cl)cc1Cl)n1cncn1` (centres undefined): the AC50 was 0.0164 µM (active).

Take `CN1CSC(=S)N(C)C1`: the AC50 was 3.9 µM (active).

With `CC(C)(C)C(O)C(Oc1ccc(Cl)cc1)n1cncn1` (centres undefined), the AC50 was 5.58 µM (active).

Consider `CCCN(CCOc1c(Cl)cc(Cl)cc1Cl)C(=O)n1ccnc1`, for which the half-maximal activity concentration (AC50) is 0.0338 µM (active).

The target in another experiment is rat CYP2C11, Cyp2c11 (gene 29277) (UniProt P08683). The experiment is described as follows: NVS_ADME_rCYP2C11: NovaScreen (NVS) CYP450-related Enzyme Activity (ADME) Assay for rat CYP2C11 (AID 2283118). How it is done:
as §1, with “NVS_ADME_rCYP2C11” for “NVS_ADME_rCYP2B1”, “0.33” for “0.75”, “plate.NVS_ADME_rCYP2C11” for “plate.NVS_ADME_rCYP2B1”, “NVS_ADME_rCYP2C11,” for “NVS_ADME_rCYP2B1,”, “Cyp2c11.” for “Cyp2b1.”
as §2, with “Assay-chemical combinations meeting a pre-defined threshold (e.g., 30% inhibition and other criteria defined below) were then run in singleton concentration-response format with maximum concentration of 20 uM for CYPs and 50 uM for all others.” left out
Take `COc1nn(CSP(=S)(OC)OC)c(=O)s1`: the concentration at half-maximal activity (AC50) was 0.564 µM (active).

For the compound `CCOC1Oc2ccc(OS(C)(=O)=O)cc2C1(C)C` (centres undefined), the AC50 is 4.18 µM (active).

In the case of `Oc1ccc(Cl)cc1Cc1ccccc1`, the half-maximal activity concentration (AC50) is 7.16 µM (active).

As to `CC(C)(C)C(O)/C(=C\c1ccc(Cl)cc1Cl)n1cncn1` (centres undefined), the AC50 is 0.369 µM (active).

Consider `O=S(=O)(O)C(F)(F)C(F)(F)C(F)(F)C(F)(F)C(F)(F)C(F)(F)C(F)(F)C(F)(F)F`, for which the AC50 was 0.0854 µM (active).

For the compound `CC(C)N(C(=O)COc1nnc(C(F)(F)F)s1)c1ccc(F)cc1`, the half-maximal activity concentration (AC50) is 6.6 µM (active).

In the case of `CC(C)(C)C(O)C(Oc1ccc(Cl)cc1)n1cncn1` (centres undefined), the AC50 is 4.45 µM (active).

Consider `COP(=S)(OC)Oc1ccc([N+](=O)[O-])cc1`, for which the concentration at half-maximal activity (AC50) is 2.77 µM (active).

`CCCN(CCOc1c(Cl)cc(Cl)cc1Cl)C(=O)n1ccnc1`: the half-maximal activity concentration (AC50) is 0.0766 µM (active).

A further experiment has as its system rat CYP2C6, gene 293989. The experiment is described as follows: NVS_ADME_rCYP2C6: NovaScreen (NVS) CYP450-related Enzyme Activity (ADME) Assay for rat CYP2C6 (AID 2283120). The method, boiled down: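 Cell-free recombinant rat CYP2C6 with fluorogenic substrate, read by fluorescence 1 h after dosing; acetonitrile as negative control. Primary screen at 10 uM in duplicate, actives then in concentration-response up to 20 uM.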
Turning to `COc1nn(CSP(=S)(OC)OC)c(=O)s1`, the AC50 was 0.258 µM (active).

As to `CNC(=O)CSP(=S)(OC)OC`, the AC50 is 4.77 µM (active).

With `Oc1ccc(Cl)cc1Cc1ccccc1`, the AC50 was 5.19 µM (active).

With `CC(C)N(C(=O)COc1nnc(C(F)(F)F)s1)c1ccc(F)cc1`, the concentration at half-maximal activity (AC50) is 7.85 µM (active).

As for `CCOCN(C(=O)CCl)c1c(C)cccc1CC`, the half-maximal activity concentration (AC50) was 10 µM (active).

`COP(=S)(OC)Oc1ccc(SC)c(C)c1`: the AC50 is 1.83 µM (active).

For `COP(=S)(OC)Oc1ccc([N+](=O)[O-])cc1`, the AC50 was 0.344 µM (active).

Turning to `CCCN(CCOc1c(Cl)cc(Cl)cc1Cl)C(=O)n1ccnc1`, the half-maximal activity concentration (AC50) is 0.166 µM (active).

As a reminder, the AC50 is the concentration giving half of the maximal activity seen.
